Consider 40 compounds from PubChem BioAssay (Tox21).

Molecules are shown by their SMILES. Results filed as inconclusive are left out. A number with no mark means an inactive call. The source made the active and inactive calls. Calls come from the whole dose curve; as a rule, active = well fitted cell-killing curve with a large enough effect in the repeat runs; inconclusive = weak or mixed curves, or effect the other way; inactive = flat fitted curve, though single readings scatter.
% is set by controls: 0 for no effect and ±100 for the full control effect; potency is the fitted concentration of half-maximal effect.

The experiment in a line: cAMP Responsive Elements (CRE) small molecule antagonists, cell-based qHTS assay: qHTS cell viability counter screen (AID 2060913). Note: nearly all actives have a fitted effect of over 40% in size. The conditions noted are these: CRE-bla HEK293T viability, CellTiter-Glo luminescence, 5 h; series mostly up to 92.4 µM; viability change, negative = cytotoxic: at the top concentration. In outline:
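Viability of NKH477-stimulated (0.25 uM final) CRE-bla HEK293T cells is measured by CellTiter-Glo luminescence following 3 hrs compound exposure at 37 C.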
As for `Cc1cc(SC2=C(O)C[C@@](CCc3ccc(N)cc3)(C(C)C)OC2=O)c(C(C)(C)C)cc1CO`, the “viability change, negative = cytotoxic” value is -6.01%. With `CNC1CCCN(c2c(F)cc3c(=O)c(C(=O)O)cn(C4CC4)c3c2OC)C1` (stereo not given), the “viability change, negative = cytotoxic” value was -1.96% [at 42.5 µM]. Consider `COc1ccc(OC)c(Cl)c1`, for which the “viability change, negative = cytotoxic” value was 0.0713%. For `COc1nc(N)nc2nc[nH]c12`, the “viability change, negative = cytotoxic” value was 14.2%. Still for that read-out and setting: the same measure for `C[C@@H](O[C@H]1OCCN(Cc2n[nH]c(=O)[nH]2)[C@H]1c1ccc(F)cc1)c1cc(C(F)(F)F)cc(C(F)(F)F)c1`: -23.3% [at 42.5 µM]; for `C[C@H](O)C(=O)Nc1c(I)c(C(=O)NC(CO)CO)c(I)c(C(=O)NC(CO)CO)c1I`: 5.49% [at 42.5 µM]. As for `O=c1[nH]cnc2c1ncn2[C@H]1CC[C@@H](CO)O1`, the Potency result is “inactive”.

As to `CC/C=C\CCCCCCCCCCOC(C)=O`, the “viability change, negative = cytotoxic” value was 2.18%. On the same count and under the same terms, the same measure for `CCn1c2ccccc2c2cc([N+](=O)[O-])ccc21`: -8.03%; for `COc1cc(C(=O)NCc2ccc(OCCN(C)C)cc2)cc(OC)c1OC`: -1.18% [at 42.5 µM]. Take `Nc1ccc(Cl)c([N+](=O)[O-])c1`: the “viability change, negative = cytotoxic” value was -4.75%. As for `CCCc1ccc(OC)cc1`, the “viability change, negative = cytotoxic” value was -0.804%.

Regarding `CN(C)Cc1ccccc1`, the “viability change, negative = cytotoxic” value is 9.91%. For the compound `O=c1cc[nH]c(=O)[nH]1`, the Potency result was “inactive”.

In the case of `CCCCNc1ccc(C(=O)OCCOCCOCCOCCOCCOCCOCCOCCOCCOC)cc1`, the “viability change, negative = cytotoxic” value was -0.903% [at 42.5 µM].

Consider `CN(C)c1ccc(Cc2ccc(N(C)C)cc2)cc1`, for which the Potency entry was “inactive”. Turning to `CC(C)(C)C1=CC(=O)C=C(C(C)(C)C)C1=O`, the “viability change, negative = cytotoxic” value is -3.69%.

For the compound `CC(C)(C)c1ccc(OC2CCCCC2O)cc1` (stereo not given), the “viability change, negative = cytotoxic” value is -17.1%. In the case of `Cc1nc(Nc2ncc(C(=O)Nc3c(C)cccc3Cl)s2)cc(N2CCN(CCO)CC2)n1`, the “viability change, negative = cytotoxic” value was -0.807% [at 42.5 µM]. Turning to `C=C(C)C(=O)OC`, the “viability change, negative = cytotoxic” value was 0.0872%. Take `CC(=O)Oc1ccccc1C(=O)Nc1ncc([N+](=O)[O-])s1`: the Potency is 7.5 µM (active).

For the compound `CC/C=C\CCOC(=O)c1ccccc1`, the “viability change, negative = cytotoxic” value is -0.512%. For the compound `CC=C(Cl)Cl`, the “viability change, negative = cytotoxic” value was 4.8%.

Take `CCCCCCCCOC(=O)CCCCCCCCC(=O)OCCCCCCCC`: the “viability change, negative = cytotoxic” value is 9.66%. Turning to `CC(C)=CCCC(C)O` (stereo not given), the “viability change, negative = cytotoxic” value was 21.5%. Take `C/C=C\C/C=C/CCCCCCCCOC(C)=O`: the “viability change, negative = cytotoxic” value is 4.05%.

`NS(=O)(=O)c1ccc(NC(=O)CCC(=O)O)cc1`: the “viability change, negative = cytotoxic” value is -2.03% [at 42.5 µM]. Regarding `OCCCc1ccccc1`, the Potency result was “inactive”. As to `CCCCOCCOC(=O)COc1nc(Cl)c(Cl)cc1Cl`, the “viability change, negative = cytotoxic” value is -0.0731%.

As to `Clc1nc2ccccc2nc1Cl`, the “viability change, negative = cytotoxic” value was 0.495%. For `NCCCCCC(=O)O`, the “viability change, negative = cytotoxic” value was -0.307% [at 42.5 µM]. As to `C=CC(=O)NCOCC(C)C`, the “viability change, negative = cytotoxic” value is 1.08%. As to `O=S(=O)(O)c1cc(I)c(O)c2ncccc12`, the “viability change, negative = cytotoxic” value was -0.676% [at 42.5 µM]. As for `CN(C)c1ccc(SC#N)cc1`, the “viability change, negative = cytotoxic” value is -0.473%. Turning to `COc1ccc(C(=O)NCc2ccc(OCCN(C)C)cc2)cc1OC`, the “viability change, negative = cytotoxic” value is 3.79% [at 42.5 µM]. In the case of `FC(F)(F)c1ccc(Cl)cc1Cl`, the “viability change, negative = cytotoxic” value was 2.06%. Same read-out and setting: the same measure for `O=Cc1c2ccccc2c(Cl)c2ccccc12`: 14.7% [at 42.5 µM].

As to `S=C1NC=NC2N=CNC12` (stereo not given), the Potency was 3.06 µM (active). Regarding `Cc1nc(-c2ccccn2)ncc1C(=O)Nn1cc(C)c2cc(F)ccc21`, the “viability change, negative = cytotoxic” value was -8.68%. For `CC(C)OC(=O)c1cc(C(=O)OC(C)C)cc([N+](=O)[O-])c1`, the “viability change, negative = cytotoxic” value is -1.06%.
